Assay [1] in a line: NCI Yeast Anticancer Drug Screen. Data for the rad50 strain (AID 155).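 Further: 0% = growth of vehicle-only cultures of the same strain.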 To be noted: S. cerevisiae rad50 strain growth inhibition, stronger effect = higher value. Summed up:
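Compounds were tested on a yeast strain with an engineered DNA damage repair alteration; the reported value is growth inhibition normalised to vehicle treatment.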

Assay [2] in a line: NCI Yeast Anticancer Drug Screen. Data for the mec2-1 strain (AID 157). The settings on record: S. cerevisiae mec2-1 strain, stronger effect = higher value. Summed up:
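Using mec2-1 yeast: add compound, measure growth, express inhibition versus vehicle-treated cultures.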

Assay [3] is described as follows: NCI Yeast Anticancer Drug Screen. Data for the sgs1 mgt1 strain (AID 161).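 Further: 0% = growth of cultures given vehicle only.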 To be noted: S. cerevisiae sgs1 mgt1 strain, stronger effect = higher value. Summed up:
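Percent growth inhibition was derived by comparing compound-exposed mutant yeast with vehicle-exposed cultures. The strain carries alterations in DNA damage repair.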

Assay [4] can be described thus: NCI Yeast Anticancer Drug Screen. Data for the cln2 rad14 strain (AID 165).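 Further: 0% = growth equal to vehicle treated cultures.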 The settings on record: S. cerevisiae cln2 rad14 strain, stronger effect = higher value. Summed up: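 Yeast strain cln2 rad14, bearing defects in cell cycle control and DNA repair, serves as the test system; values reflect growth inhibition compared with vehicle.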
The nature of assay [5]: NCI Yeast Anticancer Drug Screen. Data for the bub3 strain (AID 167). The settings on record: S. cerevisiae bub3 mutant strain, stronger effect = higher value. Summed up: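 Growth of a checkpoint-deficient yeast mutant is measured after compound exposure. Values represent inhibition relative to vehicle.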
A short description of assay [6]: NCI Yeast Anticancer Drug Screen. Data for the mlh1 rad18 strain (AID 175). To be noted: S. cerevisiae mlh1 rad18 strain growth inhibition, stronger effect = higher value. Summed up: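 Steps: expose repair-defective yeast to compound; measure growth; express inhibition against vehicle-treated controls.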
Where [7] appears, read: at 5.0 µM (retest, dose inferred, filed as 0.5).
Where [8] appears, read: at 50.0 µM (retest, dose inferred, filed as 5.0).

Structures are written as SMILES. Values joined by “and” are separate entries in the source; they are usually repeats but may differ in a detail not shown here. Equal entries are not always repeated. The panel holds about 79,000 compounds, 15% with a hit somewhere; the sample as a whole holds those more often. The source holds several records for some structures; these can differ, active in one and inactive in another. Active and inactive are the calls of the source. No stated cut-off is given here; in the data, active means growth inhibition above about 70%; inactive means the rest.

Take `ClCC[N+]12CC[N+](CCCl)(CC1)C2`: the growth inhibition in assay [1] (setting [7]) was 59% (inactive); in assay [1] (setting [8]) it was 97% (active); in assay [2] (setting [7]) it was 50% (inactive); in assay [2] (setting [8]) it was 98% (active); in assay [3] (setting [7]), 86% (active); in assay [3] (setting [8]), 99% (active). Also, the growth inhibition was 75% (active) in assay [4] (setting [7]), 98% (active) in assay [4] (setting [8]), 82% (active) in assay [5] (setting [7]) and 98% (active) in assay [5] (setting [8]).

With `CN(C)C(=[Se])[Se]C(=[Se])N(C)C`, the growth inhibition in assay [1] (setting [7]) was 95% (active); in assay [1] (setting [8]), 91% (active); in assay [1] (at 50.0 µM), 95.8% (active); in assay [2] (setting [7]), 96% (active); in assay [2] (setting [8]), 93% (active); in assay [2] (at 50.0 µM), 96% (active). In addition, the growth inhibition in assay [3] (setting [7]) is 93% (active); in assay [3] (setting [8]), 92% (active); in assay [3] (at 50.0 µM) it was 95.5% (active); in assay [4] (setting [7]), 84% (active); in assay [4] (setting [8]), 90% (active); in assay [4] (at 50.0 µM), 91% (active). Further, the growth inhibition in assay [5] (setting [7]) is 93% (active); in assay [5] (setting [8]), 92% (active); in assay [5] (at 50.0 µM) it was 95.8% (active); in assay [6] (setting [7]) it was 96% (active); in assay [6] (setting [8]), 91% (active); in assay [6] (at 50.0 µM), 96.3% (active).

Regarding `CNC1=C(C)C(=O)C2=C(C1=O)C(COC(N)=O)C1(O)C3C(CN21)N3C` (configuration not stated), the growth inhibition in assay [2] (setting [7]) is 20% (inactive); in assay [2] (setting [8]) it was 90% (active); in assay [2] (at 50.0 µM) it was 74.9% (active); in assay [3] (setting [7]) it was 19% (inactive); in assay [3] (setting [8]) it was 78% (active); in assay [3] (at 50.0 µM), 69.8% (inactive). The growth inhibition in assay [4] (setting [7]) was 9% (inactive); in assay [4] (setting [8]), 84% (active); in assay [4] (at 50.0 µM), 61.4% (inactive); in assay [5] (setting [7]), 3% (inactive); in assay [5] (setting [8]), 59% (inactive); in assay [5] (at 50.0 µM), 52.2% (inactive). The growth inhibition was 47% (inactive) in assay [6] (setting [7]), 95% (active) in assay [6] (setting [8]) and 83% (active) in assay [6] (at 50.0 µM).

`C[C@H]1CCC/C=C/[C@@H]2C[C@H](O)C[C@H]2[C@H](O)/C=C/C(=O)O1`: the growth inhibition was 5% (inactive) and 15% (inactive) in assay [1] (setting [7]); 98% (active) and 99% (active) in assay [1] (setting [8]); 10% (inactive) and 26% (inactive) in assay [2] (setting [7]); 99% (active) and 100% (active) in assay [2] (setting [8]); 13% (inactive) and 21% (inactive) in assay [3] (setting [7]); 99% (active) in assay [3] (setting [8]). The growth inhibition was 90.3% (active) and 5.45% (inactive) and 90.8% (active) in assay [3] (at 50.0 µM); 7% (inactive) and 27% (inactive) in assay [4] (setting [7]); 99% (active) in assay [4] (setting [8]); 4% (inactive) and 31% (inactive) in assay [5] (setting [7]); 97% (active) and 98% (active) in assay [5] (setting [8]); 90.8% (active) and 1.65% (inactive) and 90.9% (active) in assay [5] (at 50.0 µM). Moreover, the growth inhibition is 17% (inactive) and 42% (inactive) in assay [6] (setting [7]); 99% (active) in assay [6] (setting [8]); 90.8% (active) and 13.7% (inactive) and 39% (inactive) in assay [6] (at 50.0 µM).

With `N=C(N)SCc1ccccc1`, the growth inhibition in assay [1] (at 50.0 µM) was -2.55% (inactive) [middle of 5 runs]; in assay [2] (at 50.0 µM) it was -2.2% (inactive) [middle of 5 runs]; in assay [3] (at 50.0 µM), 7.55% (inactive) [middle of 5 runs]; in assay [5] (at 50.0 µM) it was -5.6% (inactive) [middle of 5 runs].

On to `[C-]#[O+].[C-]#[O+].[C-]#[O+].[CH3][Sn]([c]1ccccc1)[c]1ccccc1.[Co].c1ccc([PH+](c2ccccc2)c2ccccc2)cc1`, for which the growth inhibition is 99% (active) in assay [1] (setting [7]); 99% (active) in assay [1] (setting [8]); 99.5% (active) in assay [1] (at 50.0 µM); 99% (active) in assay [2] (setting [7]); 100% (active) in assay [2] (setting [8]); 99.5% (active) in assay [2] (at 50.0 µM). The growth inhibition in assay [3] (setting [7]) was 99% (active); in assay [3] (setting [8]), 100% (active); in assay [3] (at 50.0 µM), 99.5% (active); in assay [4] (setting [7]), 99% (active); in assay [4] (setting [8]) it was 99% (active); in assay [4] (at 50.0 µM) it was 99% (active). In addition, the growth inhibition in assay [5] (setting [7]) is 99% (active); in assay [5] (setting [8]), 99% (active); in assay [5] (at 50.0 µM) it was 99.5% (active); in assay [6] (setting [7]), 99% (active); in assay [6] (setting [8]), 99% (active); in assay [6] (at 50.0 µM), 99.3% (active).

As to `CC1(O)CC([CH2][Hg][I])OC([CH2][Hg][I])C1` (configuration not stated), the growth inhibition in assay [1] (setting [7]) was 99% (active); in assay [1] (setting [8]) it was 99% (active); in assay [1] (at 50.0 µM), 96.3% (active); in assay [2] (setting [7]), 99% (active); in assay [2] (setting [8]) it was 99% (active); in assay [2] (at 50.0 µM), 98.3% (active). Also, the growth inhibition in assay [3] (setting [7]) is 100% (active); in assay [3] (setting [8]), 99% (active); in assay [3] (at 50.0 µM) it was 96% (active); in assay [5] (setting [7]) it was 99% (active); in assay [5] (setting [8]), 98% (active); in assay [5] (at 50.0 µM) it was 98.6% (active). Also, the figures for the growth inhibition in assay [6] (setting [7]), in assay [6] (setting [8]) and in assay [6] (at 50.0 µM) were 99% (active), 99% (active) and 91.6% (active), respectively.

In the case of `CC(=O)Oc1cccc2c1CC(C[Se]c1ccccc1)C(=O)O2` (configuration not stated), the growth inhibition in assay [1] (setting [7]) is 11% (inactive); in assay [1] (setting [8]) it was 40% (inactive); in assay [1] (at 50.0 µM), 69.9% (inactive); in assay [2] (setting [7]) it was 8% (inactive); in assay [2] (setting [8]), 35% (inactive); in assay [2] (at 50.0 µM), 35.5% (inactive). For the same molecule, the growth inhibition in assay [3] (setting [7]) was 11% (inactive); in assay [3] (setting [8]), 57% (inactive); in assay [3] (at 50.0 µM), 70.2% (active); in assay [5] (setting [7]) it was -7% (inactive); in assay [5] (setting [8]), 38% (inactive); in assay [5] (at 50.0 µM), 35% (inactive). For the same molecule, the growth inhibition in assay [6] (setting [7]) was 11% (inactive); in assay [6] (setting [8]), 66% (inactive); in assay [6] (at 50.0 µM) it was 74.2% (active).

Take `NC(c1ccccc1)C(O)c1ccccc1` (configuration not stated): the growth inhibition in assay [1] (at 50.0 µM) was 2.1% (inactive) [middle of 4 runs]; in assay [2] (at 50.0 µM) it was 3.2% (inactive) [middle of 4 runs]; in assay [3] (at 50.0 µM), 10.7% (inactive) [middle of 4 runs]; in assay [6] (at 50.0 µM) it was -10.7% (inactive) [middle of 4 runs].

With `CCNC(=O)O/N=C1/C=C2CC[C@@H]3C(CC[C@@]4(C)C3CC[C@@H]4OC(=O)NCC)[C@@]2(C)CC1` (some centres not stated), the growth inhibition in assay [1] (setting [7]) was 94% (active); in assay [1] (setting [8]) it was 66% (inactive); in assay [1] (at 50.0 µM), 97.8% (active); in assay [2] (setting [7]), 97% (active); in assay [2] (setting [8]) it was 45% (inactive); in assay [2] (at 50.0 µM) it was 98.1% (active). Also, the growth inhibition in assay [3] (setting [7]) was 97% (active); in assay [3] (setting [8]) it was 72% (active); in assay [3] (at 50.0 µM), 97.5% (active); in assay [4] (setting [7]), 96% (active); in assay [4] (setting [8]) it was 14% (inactive); in assay [4] (at 50.0 µM), 96.2% (active). Besides, the growth inhibition in assay [5] (setting [7]) is 93% (active); in assay [5] (setting [8]), 58% (inactive); in assay [5] (at 50.0 µM) it was 97.2% (active); in assay [6] (setting [7]) it was 97% (active); in assay [6] (setting [8]), 69% (inactive); in assay [6] (at 50.0 µM), 97.5% (active).

Values taken from PubChem BioAssay (NCI).
